About 1,900 (1%) of roughly 190,000 compounds were called active.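 How the source made its calls: active means percentage of spot-positive cells more than 3 SD above its plate mean, without a fluorescence outlier flag or 80% toxicity; inconclusive means no clear call, values can overlap the other calls; inactive means the rest.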 What follows is part of a selection rich in actives, with near analogues and random picks from the rest.
Assay: autophagy modulators in MEF cells, primary screen, imaging, high-content, MEF GFP-LC3 (AID 463193);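 on % cells with GFP-LC3 spots: spot-positive cell cutoff set from DMSO-treated cells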
Conditions: MEF GFP-LC3 puncta imaging, at 10 µM; % cells with GFP-LC3 spots: stronger effect = higher value; toxicity: measured here: cell loss, nuclei count

Row | Structure (SMILES) | % cells with GFP-LC3 spots | toxicity
1 | CC1Cc2ccccc2N1C1=CC(=O)CC(C)(C)C1 (stereo not given) | 2.88% (inactive) | 3.93%
2 | COc1ccc(-n2ncc3c(N4CCc5ccccc54)ncnc32)cc1 | 10.6% (active) | 12.2%
3 | Cc1nonc1NC(=O)CSc1nc2ccccc2cc1C#N | 0.583% (inactive) | -8.81%
4 | Cc1ccc(NC2=C(Cl)C(=O)OC2OC(=O)c2ccccc2C)cc1 (stereo not given) | 9.77% (inactive) | 12.9%
5 | COC(=O)c1ccccc1NC(=O)c1cncc(Br)c1 | 6.11% (inactive) | -8.54%
6 | C=CCNC(=O)CC12CC3CC(C1)CC(CC(=O)NCC=C)(C3)C2 | 23% (inactive) | 16.8%
7 | C=C1c2cc(CC)ccc2NC(=O)N1c1ccc(C)cc1 | 1.08% (inactive) | -2.35%
8 | COc1cc(/C=C/C2=CC(C)(C)NC(=S)N2)cc(OC)c1OC | 1.56% (inactive) | 6.84%
9 | CCc1ccc2c(c1)cc(CN(C(=S)Nc1ccccc1Cl)C1CC1)c1nnnn12 | 19.7% (active) | 11.8%
10 | Nc1nonc1-c1nc2ccccc2n1Cc1ccc(F)cc1 | 17.1% (inactive) | 0.606%
11 | COc1ccccc1C1CC(=O)n2c(nc(-c3ccccc3)c2-c2ccccc2)S1 (stereo not given) | 3.32% (inactive) | 1.28%
12 | O=C(Nc1ccccc1C(=O)N1CCCCCC1)c1ccccc1Cl | 43.8% (active) | -8.81%
13 | Oc1c(CN2CCN(c3ccc(F)cc3)CC2)cc(Cl)c2cccnc12 | 52% (active) | 33.9%
14 | CC1=NN(C(=O)CCCc2ccccc2)C(O)(C(F)(F)F)C1 (stereo not given) | 4.12% (active) | 3.92%
15 | CCOC(=O)N1CC=C2C(C#N)=C(N)C(C#N)(C#N)[C@H](c3cccs3)[C@H]2C1 | 11.3% (inactive) | -6.29%
16 | Cc1nn(C)c(Oc2ccccc2)c1[N+](=O)[O-] | 2.75% (inactive) | -3.54%
17 | COc1ccc(-c2[nH]ncc2CN(C)Cc2cccnc2)c(F)c1 | 3.28% (inactive) | 15.9%
18 | CCOC(=O)N1CCN(C(=O)c2ccccc2N(Cc2ccccc2)S(=O)(=O)c2ccc(OC)cc2)CC1 | 19.1% (inactive) | 5.8%
19 | Cc1cccc(N(C(=O)Cc2cccs2)C(C(=O)NCc2ccco2)c2ccncc2)c1 (stereo not given) | 0.45% (inactive) | 4.04%
20 | CCCCN1C(=O)/C(=C2/C=CC=CN2C)SC1=S | 2.78% (inactive) | -16.3%

Row | Structure (SMILES) | % cells with GFP-LC3 spots | toxicity
21 | OCC1(CCc2ccccc2)CCN(Cc2ccc3nsnc3c2)CC1 | 0.559% (inactive) | 0.377%
22 | CCN(CC)C(=O)CN(c1cccc([N+](=O)[O-])c1)S(=O)(=O)c1ccccc1 | 0.147% (inactive) | 2.32%
23 | CC(=O)NC1=NN(C(C)=O)C(C)(CCS(=O)(=O)c2ccc(Cl)c(Cl)c2)S1 (stereo not given) | 9.23% (inactive) | 11.3%
24 | O=C(COc1ccc(Cl)cc1)N1CCN(c2cccc(C(F)(F)F)c2)CC1 | 9.65% (inactive) | -3.29%
25 | COc1ccc(OC)c(NC(=O)Cn2c(=O)oc3ccccc32)c1 | 18.4% (active) | 3.57%
26 | CCc1nnc(NC(=O)/C=C/c2ccc(C)o2)s1 | 3.65% (inactive) | 1.45%
27 | CCOCCCNC(=O)C(NC(=O)c1ccc(=O)[nH]c1)c1ccc(C)cc1 (stereo not given) | 3.93% (inactive) | -0.266%
28 | Cc1ccc(NC(=O)c2oc3ccccc3c2C)c([N+](=O)[O-])c1 | 13.1% (active) | 22.2%
29 | COc1ccc2c(c1)CCc1c(C(=O)N3CCc4ccccc4C3)noc1-2 | 1.3% (inactive) | 5.85%
30 | Fc1ccc2nc(-c3ccccc3)nc(SCc3nnc(-c4ccccc4)o3)c2c1 | 4.88% (inactive) | 16.1%
31 | COc1cccc(Cn2cnc3c([N+](=O)[O-])c(C)c(C)cc32)c1 | 6.93% (active) | -2.05%
32 | O=C1/C(=C\c2ccsc2)NC(=S)N1c1ccccc1 | 0.432% (inactive) | 4.12%
33 | CCOC(=O)Cc1ncccc1C(=O)Nc1ccc(OC)cc1 | 2.71% (inactive) | -9.63%
34 | CCCCNC(=O)CCn1c(=O)c2ccccc2n(Cc2cc(C)ccc2C)c1=O | 8.22% (inactive) | -3.52%
35 | COCCNc1nc2nonc2nc1N(C)Cc1ccc(C)cc1 | 1.24% (inactive) | -31.9%
36 | CCCOc1ccc(NC(=O)C2CCCNC2=O)cc1 (stereo not given) | 12.2% (inactive) | -1.43%
37 | Cn1cc(-c2ccccc2)cc(C#N)c1=O | 1.72% (inactive) | 2.28%
38 | CCOc1ncccc1C(=O)N(C)CC(=O)Nc1ccc(F)cc1 | 5.93% (inactive) | -12.3%
39 | O=C(CSc1nc2[nH]ncc2c(=O)n1-c1ccccc1)N1CCCc2ccccc21 | 6.24% (inactive) | 17.2%
40 | CCOC(=O)c1c(NC(=O)Cn2nc(C(F)(F)F)cc2C)sc2c1CCC2 | 7.63% (inactive) | 0.444%

— PubChem BioAssay AID463193 (University of Pittsburgh Molecular Library Screening Center, 2010)
